Results published in PubChem BioAssay AID652053 (Broad Institute, 2013).
About 930 (72%) of roughly 1,300 compounds were called active. The set was probably picked from earlier hits. The list is a sample of the results. Potency and affinity values are given separately. Values without a mark were called inactive.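 The calls were made as follows: active = fitted curve reaches 40% activation signal increase at or below the top valid tested concentration in every replicate test; inconclusive = replicate tests disagree in their calls; inactive = all replicate tests inactive, including effects opposite the expected signal rise.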

Assay: miR-122 inhibitors in Huh7 reporter cells, dose response, cell-based, Huh7 psiCHECK-miR122, Renilla luciferase, cherry-pick (AID 652053)
Settings: 48 h; series mostly up to 35 µM; activation (miR-122 inhibition): at the top concentration

Compound	activation (miR-122 inhibition)
COc1cc(OC)cc(C(=O)N[C@H](C(=O)Nc2nc3ccccc3[nH]2)C(C)C)c1	-7.67%
O=C1N=C(N2CCc3ccccc3C2)S/C1=C\c1cccc(O)c1	-8.87%
Cc1ncc([N+](=O)[O-])n1CC(=O)Nc1ccc2c(c1)OCO2	-4.33%
COc1ccc(C(=O)Nc2ccccc2C(=O)N/N=C/c2ccccc2OC)cc1	13.4%
CCc1ccc(-c2cc(C(=O)NCc3ccccn3)c3ccccc3n2)cc1	7.44%
N/C(Cc1cccc2ccccc12)=N\OC(=O)c1ccc2c(c1)OCO2	-1.01%
CCOc1ccc(N2C(=O)c3cccnc3C2Nc2ccc(F)cc2)cc1 (centres undefined)	-5.12%
CCCC(=O)Nc1nc2ccc(NC(=O)c3c(F)c(F)c(OC)c(F)c3F)cc2s1	-14%
O=C(Nc1ccc2c(c1)OCCO2)C1CCN(S(=O)(=O)c2ccccc2)CC1	-3.73%
O=C(NC(=S)NCc1ccc2c(c1)OCO2)c1ccccc1	-7.87%
Cc1ccc(S(=O)(=O)N(C)C[C@@H]2Oc3ccc(NC(=O)Nc4ccc5c(c4)OCO5)cc3CC(=O)N([C@@H](C)CO)C[C@@H]2C)cc1	15.3%
CC1CCN(S(=O)(=O)N2CCC(C(=O)NCCc3ccccc3)CC2)CC1	3.92%
Cc1cc(C)cc(N(CC(=O)N2CCC(C)CC2)S(=O)(=O)c2ccccc2)c1	29.8%
Fc1ccc(CSc2nnc(-c3cccnc3)o2)cc1	7.27%
CC(C)CC#Cc1ccc2c(c1)O[C@@H](CN(C)C(=O)C1CCC1)[C@@H](C)CN([C@H](C)CO)S2(=O)=O	13.7%
C[C@H](CO)N1C[C@H](C)[C@@H](CN(C)S(C)(=O)=O)Oc2cc(C#Cc3ccccc3)ccc2S1(=O)=O	40.6%
C[C@H](CO)N1C[C@H](C)[C@H](CN(C)C(=O)Nc2cccc3ccccc23)Oc2ccc(N(C)C)cc2CC1=O	-14.8%
COC(=O)CCCCCC(CCC(=O)OC)NC(C)=O (centres undefined)	-13.1%
CC(C)NC(=O)COC(=O)c1ccc(NS(=O)(=O)c2ccc3c(c2)OCCO3)cc1	1.64%
COC(=O)C[C@H]1CC[C@@H]2[C@@H](COc3ccc(NS(=O)(=O)c4ccc(C)cc4)cc3C(=O)N2C)O1	4.83%
COC(=O)C[C@H]1CC[C@H]2[C@H](COc3ccc(NS(=O)(=O)c4ccc(C)cc4)cc3C(=O)N2C)O1	13.6%
COC(=O)C[C@@H]1CC[C@@H]2[C@@H](COc3ccc(NS(=O)(=O)c4ccc(C)cc4)cc3C(=O)N2C)O1	-5.56%

Compound	activation (miR-122 inhibition)
COC(=O)C[C@@H]1CC[C@H]2[C@H](COc3ccc(NS(=O)(=O)c4ccc(C)cc4)cc3C(=O)N2C)O1	-5.27%
CN(C)S(=O)(=O)NC(c1ccccc1)c1ccccc1	-5.77%
O=C(COC(=O)c1cccc(NS(=O)(=O)/C=C/c2ccccc2)c1)Nc1ccccc1OC(F)F	36.2%
C[C@H](CO)N1C[C@H](C)[C@@H](CN(C)S(=O)(=O)c2cccs2)Oc2c(NC(=O)C3CCOCC3)cccc2C1=O	0.798%
Cc1noc(C)c1S(=O)(=O)N(C)C[C@@H]1Oc2c(NC(=O)C3CCCCC3)cccc2C(=O)N([C@H](C)CO)C[C@@H]1C	25.2%
COCC(=O)N1[C@H](CO)[C@H](c2ccccc2)[C@@H]1CNC(=O)c1ccccn1	-10.8%
COCC(=O)NC[C@H]1N[C@H](CO)[C@@H]1c1ccc(C2=CCCCC2)cc1	10.5%
O=C(COC(=O)c1c2c(nc3ccccc13)CCN(Cc1ccccc1)C2)Nc1c(F)cccc1F	-4.25%
O=C(O/N=C1\CCS(=O)(=O)c2sccc21)c1ccccc1	-8.12%
CCCCNC(=O)CN1C(=O)NC2(CCOc3ccccc32)C1=O (centres undefined)	-11.2%
O=C(Nc1ccccc1F)N1C[C@@H]2[C@H](c3ccccc31)[C@@H](CO)N2C(=O)C1CCCC1	0.798%
O=C(c1ccccc1F)N1C[C@H]2[C@@H](c3ccccc31)[C@@H](CO)N2C(=O)C1CCCC1	9.89%
CCC(=O)N1[C@H](CO)[C@@H]2c3ccccc3N(C(=O)c3ccccc3F)C[C@@H]21	19.3%
O=C(NC[C@@H]1[C@H](c2ccccc2)[C@@H](CO)N1C(=O)C1CC1)NC1CCCC1	-5.22%
O=C1CCCS(=O)(=O)c2ccccc21	-3.21%
Cc1ccc2nc(C)c(C)nc2c1N	-8.43%
CNC(=O)[C@@]1(C)C=C[C@@H](Cc2ccccc2)N1C(=O)OC	-0.509%
O=C(Cc1cccs1)Nc1ccc(S(=O)(=O)N2CCCCC2)cc1	24.5%
Cc1ccc(S(=O)(=O)Nc2ccc3c(c2)CC(=O)N([C@@H](C)CO)C[C@@H](C)[C@@H](CN(C)Cc2ccc(C(=O)Nc4ccccc4N)cc2)O3)cc1	-11% [at 26 µM]
Cc1ccc(S(=O)(=O)Nc2ccc3c(c2)CC(=O)N([C@H](C)CO)C[C@H](C)[C@@H](CN(C)Cc2ccc(C(=O)Nc4ccccc4N)cc2)O3)cc1	19.4%
Cc1ccc(S(=O)(=O)Nc2ccc3c(c2)CC(=O)N([C@@H](C)CO)C[C@H](C)[C@@H](CN(C)Cc2ccc(C(=O)Nc4ccccc4N)cc2)O3)cc1	-2.8% [at 28.5 µM]
Cc1ccc(S(=O)(=O)Nc2ccc3c(c2)CC(=O)N([C@H](C)CO)C[C@@H](C)[C@@H](CN(C)Cc2ccc(C(=O)Nc4ccccc4N)cc2)O3)cc1	0.058%
